Laboratory results published in PubChem BioAssay (NCATS).
Inconclusive results are not listed. Activity calls are given as the source filed them. Calls come from the whole dose curve; as a rule, active = well fitted curve in the direction sought with a large enough effect; inconclusive = small, poorly fitted or top-dose-only effect, or another doubt; inactive = no such curve, though single readings can be large; an effect the other way counts as inactive or inconclusive.

What was measured:
[1] = qHTS of pediatric cancer cell lines to identify multiple opportunities for drug repurposing: Primary screen for NB-EBc1 cells (AID 1347095); note: potency is the fitted concentration of half-maximal effect
Procedure, shortened: (§1)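 Viability was measured as metabolically active cells after 48 hours of treatment, read by CellTiter-Glo luminescence. Compounds were tested at multiple final concentrations, giving concentration-response curves.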

[2] = qHTS of pediatric cancer cell lines to identify multiple opportunities for drug repurposing: Primary screen for U-2 OS cells (AID 1347096); note: nearly all actives have a fitted effect of over 50% in size
Procedure, shortened: (§2)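 Cells (500-1,000/well) in growth media were settled 5 h at 37 degrees C, then given compounds for 48 h. Viability was read as CellTiter-Glo luminescence. Primary runs used MIPE at 11 points (0.78 nM-46 µM) and NPC at 8 points (0.59 nM-46 µM); follow-ups used 11 points.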

[3] = qHTS of pediatric cancer cell lines to identify multiple opportunities for drug repurposing: Primary screen for Saos-2 cells (AID 1347097); note: nearly all actives have a fitted effect of over 40% in size; note: potency is the fitted concentration of half-maximal effect
Procedure, shortened: as §1

[4] = qHTS of pediatric cancer cell lines to identify multiple opportunities for drug repurposing: Primary screen for control Hh wild type fibroblast cells (AID 1347106); note: nearly all actives have a fitted effect of over 55% in size; note: potency is the fitted concentration of half-maximal effect
Procedure, shortened: as §2

[5] = qHTS of pediatric cancer cell lines to identify multiple opportunities for drug repurposing: Primary screen for Rh30 cells (AID 1347107); note: series mostly up to about 46 µM; nearly all actives have a fitted effect of over 75% in size
Procedure, shortened: as §2

[6] = qHTS of pediatric cancer cell lines to identify multiple opportunities for drug repurposing: Primary screen for BT-37 cells (AID 1347094); note: potency is the fitted concentration of half-maximal effect
Procedure, shortened: as §1

[7] = qHTS of pediatric cancer cell lines to identify multiple opportunities for drug repurposing: Primary screen for NB1643 cells (AID 1347099); note: nearly all actives have a fitted effect of over 50% in size; note: potency is the fitted concentration of half-maximal effect
Procedure, shortened: as §1

[8] = qHTS of pediatric cancer cell lines to identify multiple opportunities for drug repurposing: Primary screen for LAN-5 cells (AID 1347100); note: potency is the fitted concentration of half-maximal effect
Procedure, shortened: as §2

[9] = qHTS of pediatric cancer cell lines to identify multiple opportunities for drug repurposing: Primary screen for Rh18 cells (AID 1347102); note: nearly all actives have a fitted effect of over 65% in size; note: potency is the fitted concentration of half-maximal effect
Procedure, shortened: as §2

[10] = qHTS of pediatric cancer cell lines to identify multiple opportunities for drug repurposing: Primary screen for MG 63 (6-TG R) cells (AID 1347105); note: nearly all actives have a fitted effect of over 50% in size; note: potency is the fitted concentration of half-maximal effect
Procedure, shortened: as §1

[11] = qHTS of pediatric cancer cell lines to identify multiple opportunities for drug repurposing: Primary screen for Rh41 cells (AID 1347108); note: nearly all actives have a fitted effect of over 70% in size; note: potency is the fitted concentration of half-maximal effect
Procedure, shortened: as §1

[12] = qHTS of pediatric cancer cell lines to identify multiple opportunities for drug repurposing: Primary screen for SK-N-SH cells (AID 1347098); note: nearly all actives have a fitted effect of over 65% in size; note: potency is the fitted concentration of half-maximal effect
Procedure, shortened: (§3)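 Cells (500-1,000/well) rested 5 h, then received compounds for 48 h; metabolically active cells were measured by CellTiter-Glo luminescence. Final concentrations spanned up to 46 µM (MIPE, 11-point) or 0.59 nM-46 µM (NPC, 8-point) in primary screens, 11-point in follow-ups.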

[13] = qHTS of pediatric cancer cell lines to identify multiple opportunities for drug repurposing: Primary screen for OHS-50 cells (AID 1347103); note: nearly all actives have a fitted effect of over 40% in size; note: potency is the fitted concentration of half-maximal effect
Procedure, shortened: as §3

[14] = qHTS of pediatric cancer cell lines to identify multiple opportunities for drug repurposing: Primary screen for BT-12 cells (AID 1347101); note: nearly all actives have a fitted effect of over 25% in size; note: potency is the fitted concentration of half-maximal effect
Procedure, shortened: as §3

[15] = qHTS of pediatric cancer cell lines to identify multiple opportunities for drug repurposing: Primary screen for RD cells (AID 1347104); note: nearly all actives have a fitted effect of over 55% in size; note: potency is the fitted concentration of half-maximal effect
Procedure, shortened: as §1

[16] = qHTS of pediatric cancer cell lines to identify multiple opportunities for drug repurposing: Primary screen for SK-N-MC cells (AID 1347093); note: potency is the fitted concentration of half-maximal effect
Procedure, shortened: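 Metabolically active cells were quantified by ATP-dependent luminescence (CellTiter-Glo, 15 min at room temperature) following 48 h treatment. Cells had been plated at 500-1,000 per well and settled for 5 h beforehand.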

Measured: Potency

CCCCOc1ccc(C(=O)CCN2CCCCC2)cc1
active: [1] 21.1 µM | [3] 23.7 µM
inactive: [2] | [4] | [5]

COc1cc(N)c(Cl)cc1C(=O)NC1CCN(CCCOc2ccc(F)cc2)CC1OC (stereo not drawn)
not listed: [12] | [13] | [14] | [15] | [16]
inactive: all other assays above

C#C[C@]1(O)CC[C@H]2[C@@H]3CCc4cc(OC5CCCC5)ccc4[C@H]3CC[C@@]21C
active: [12] 17.2 µM | [13] 19.5 µM
inactive: [1] | [4] | [5] | [11]

Oc1ccc(Cl)cc1Sc1cc(Cl)ccc1O
inactive: [2] | [4]
active: [6] 21.9 µM | [1] 15 µM | [3] 15 µM | [7] 18.8 µM | [8] 18.8 µM | [14] 19.5 µM | [15] 23.7 µM

CC/C(=C(/CC)c1ccc(O)cc1)c1ccc(O)cc1
inactive: [2] | [4] | [5] | [11]
active: [16] 6.68 µM | [12] 5.45 µM

Oc1c(I)cc(I)c2cccnc12
inactive: [2] | [7] | [9] | [4] | [5]

CC(C)NC[C@@H](O)COc1cccc2ccccc12
active: [15] 26.6 µM
not listed: [3] | [13] | [14] | [16]
inactive: all other assays above

Oc1ccc(Cl)c2cccnc12
inactive: [2] | [10] | [5]
active: [12] 8.64 µM | [8] 21.1 µM | [14] 5.5 µM | [4] 16.8 µM

C[C@@H](CN(C)C)CN1c2ccccc2Sc2ccccc21
inactive: [16] | [1] | [2] | [7] | [8] | [10] | [4] | [5] | [11]

c1ccc(-c2ccc(C(c3ccccc3)n3ccnc3)cc2)cc1 (stereo not drawn)
inactive: [3] | [9] | [10] | [5]

CCN(CC)CCOc1ccc(C(O)(Cc2ccc(Cl)cc2)c2ccc(C)cc2)cc1 (stereo not drawn)
active: [16] 21.1 µM | [3] 16.8 µM | [8] 21.1 µM | [14] 11 µM | [9] 23.7 µM | [13] 15.5 µM | [15] 21.1 µM

CN1CCC(=C2c3ccccc3Sc3ccccc32)CC1
inactive: [1] | [2] | [7] | [8] | [10] | [5] | [11]
active: [12] 19.4 µM | [13] 17.4 µM

CN(C)CC/C=C1\c2ccccc2Sc2ccc(Cl)cc21
inactive: [2] | [7] | [10] | [4] | [5]

CCOc1ccc(Cc2nccc3cc(OCC)c(OCC)cc23)cc1OCC
active: [14] 6.17 µM
inactive: [10] | [4] | [5]

COc1cccc(CCc2ccccc2OCC(CN(C)C)OC(=O)CCC(=O)O)c1 (stereo not drawn)
active: [12] 17.2 µM
not listed: [8] | [9] | [13] | [14] | [15] | [16]
inactive: all other assays above

NC(=O)C(=O)N/N=C/c1ccc([N+](=O)[O-])o1
active: [7] 21.1 µM | [8] 29.9 µM
inactive: [4]

O=C(N/N=C/c1ccccc1O)c1ccncc1
active: [6] 11 µM | [1] 18.8 µM | [7] 3.35 µM | [8] 2.99 µM | [13] 5.5 µM | [10] 6.68 µM

Cc1ccc(O)c2ncccc12
active: [16] 2.99 µM | [3] 21.1 µM | [12] 7.7 µM | [7] 2.37 µM | [14] 11 µM | [15] 8.41 µM | [10] 10.6 µM | [11] 4.73 µM

CN(C)CCCOc1nn(Cc2ccccc2)c2ccccc12
inactive: [3] | [7] | [9] | [10] | [5] | [11]
active: [12] 15.4 µM

O=C(Nc1ccc(Oc2ccc(Cl)cc2)c(Cl)c1)c1cc(I)cc(I)c1O
inactive: [6] | [2] | [14] | [9] | [4] | [5] | [11]
active: [1] 26.6 µM

CC(C)(C)CC(C)(C)c1ccc(O)c(Cc2ccc(Cl)cc2Cl)c1
active: [1] 13.3 µM | [3] 16.8 µM | [8] 21.1 µM | [13] 24.6 µM | [10] 26.6 µM
inactive: [4]

Cc1c(C)n(CCN(C)C)c2ccc(C(=O)OCCN(C)C)cc12
not listed: [4] | [12] | [14] | [16]
inactive: all other assays above

CC(C)=CCC1C(=O)N(c2ccccc2)N(c2ccccc2)C1=O
active: [1] 21.1 µM | [8] 29.9 µM
inactive: [6] | [2] | [9] | [15] | [10] | [4] | [5] | [11]

COc1ccc(/C=C/C(=O)c2ccc(OC)cc2OC)cc1
inactive: [2] | [10] | [4]
active: [3] 10.6 µM | [12] 19.4 µM | [8] 21.1 µM

O=C(CCN1CCC(c2ccccc2)C1)c1ccc2c(c1)OCCO2 (stereo not drawn)
active: [1] 23.7 µM | [3] 23.7 µM
inactive: [6] | [2] | [9] | [4]

CN(C/C=C/c1ccccc1)Cc1cccc2ccccc12
inactive: [2] | [7] | [9] | [15] | [5] | [11]
active: [3] 23.7 µM
